Sfp inh – inhibitors of Bacillus subtilis Sfp phosphopantetheinyl transferase; Q9F4F7; Biochemical Sfp PPTase activity, qHTS; Potency, µM, hits mostly inhibitors; 310,000 compounds, 3.5% hits; AID 1490;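 also: the enzyme is Sfp with the accession as filed and its product quenches rhodamine fluorescence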
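With Hepes-Na pH 7.6 buffer containing 10 mM MgCl2, Sfp (15 nM) modified BHQ-2-YbbR (12.5 uM) using rhodamine-CoA (5 uM). Two reads 30 minutes apart at 525/598 nm yielded each well's rate.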
Giardia killer – Giardia lamblia killing. 340,000 compounds, 0.15% hits. activity change, % at 7.66 µM, hits read low. Giardia lamblia trophozoite viability; in the data active = activity change below about -80%; inconclusive = between about -30% and that limit;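 also: parasites exposed to compound for two days anaerobically before the ATP read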
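ATP-content bioluminescence gauges trophozoite survival. Cells (100/well) receive compound and incubate anaerobically for 48 hrs at 37 deg C; detection reagent follows for 15-30 min at room temperature.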
FBPA coupling cs – counter-screen for Giardia aldolase inhibitors: coupling enzyme system | activity change, negative = inhibition, % at 58.2 µM, hits read low | 290,000 compounds, 0.67% hits | coupling enzyme system counterscreen, AmpLite Red fluorescence; in the data active = activity change below about -30%
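Compounds tested against the coupling enzymes alone at 57.5 uM final; readout was AmpLite Red fluorescence (525/598 nm) after 20 min at RT.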
ELG1 DNA repair – blocks ELG1-dependent DNA repair in HEK293T cells; 330,000 compounds, 2.3% hits; Potency, µM (titrated, usually from 46.1 µM), most hits filed as inhibitors; HEK293T ELG1-luciferase reporter, luminescence, 16 h; DNA damage induced by 5-fluorouridine; also: nearly all actives have a fitted effect of over 55% in size
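HEK293T cells expressing luciferase-tagged ELG1 (2,000/well) received 5-Fluorouridine plus compound or DMSO for 16 hr at 37 °C. Luciferase was read by ONE-Glo luminescence after 30 min at room temperature.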
Of the large screens only hits and unclear results are named; the others gave an inactive call; ! = a repeat was not active. This is a sample that favours compounds with a hit; in the whole collection about 5.5% have one here. Unless noted, calls follow the shape of the dose curve; as a rule, active = well fitted curve in the direction sought with a large enough effect; inconclusive = small, poorly fitted or top-dose-only effect, or another doubt; inactive = no such curve, though single readings can be large; an effect the other way counts as inactive or inconclusive.

CC(C)CC1(C2CCCC2)NC(=O)NC1=O (stereo not given)	none (no result: Sfp inh, FBPA coupling cs, ELG1 DNA repair)
CN(C)c1ncc(C2=C(Cl)C(=O)C(N3CCCC3)=C(Cl)C2=O)s1	none (no result: Sfp inh, FBPA coupling cs, ELG1 DNA repair)
N#CCCn1c(=O)c(-c2cccs2)nc2cnc(N3CCNCC3)nc21	none (no result: Giardia killer, ELG1 DNA repair)
COC(=O)c1scc(C#N)c1N/N=C(\C#N)S(=O)(=O)c1ccc(Cl)cc1	ELG1 DNA repair inconclusive
O=C(Nc1ccccc1N1CCN(C(=O)c2ccc(Cl)cc2)CC1)c1ccc([N+](=O)[O-])o1	Giardia killer -89 (no result: FBPA coupling cs)
Cc1cccn2c(=O)c3cc(C#N)c(=NC(=O)c4ccncc4)n(CCCOC(C)C)c3nc12	ELG1 DNA repair 12µM
COC(=O)C(C)Sc1nc2c([nH]c3ccccc32)c(=O)n1C (stereo not given)	Sfp inh 50.1µM
COc1cc(NS(=O)(=O)c2ccc(C)c(C)c2)c(OC)cc1Cl	Sfp inh 79µM, ELG1 DNA repair inconclusive
Cc1ccc(S(=O)(=O)NC2CCSC2=O)cc1C (stereo not given)	none (no result: Sfp inh, FBPA coupling cs)
COC(=O)c1ccc(C(NC(=O)OCc2ccccc2)/C(=C/[C@@H](C)C(=O)NCc2ccc(S(C)(=O)=O)cc2)c2cccnc2)cc1 (stereo not given in full)	none (no result: Giardia killer, ELG1 DNA repair)
Cc1nnc(N/N=C/c2c[nH]c3ccccc23)[nH]c1=O	none
Cc1nc(C)c(C(=O)Nc2nc3c(C)cccc3s2)o1	Sfp inh 50µM, ELG1 DNA repair inconclusive
O=C(CS(=O)(=O)c1ccccc1)Nc1nnc(Cc2ccccc2)s1	Sfp inh 45µM
COc1cccc(C2=NN(C(=O)c3cccs3)C(O)(C(F)(F)F)C2)c1 (stereo not given)	Sfp inh 45µM, ELG1 DNA repair inconclusive
CCn1cc(CN2CCC(C(=O)Nc3ccc(Oc4cccnc4)cc3)CC2)cn1	none (no result: FBPA coupling cs)
CCCCn1c(=NC(=O)c2ccco2)c(C(=O)OCC)cc2c(=O)n3ccccc3nc21	none
CCS(=O)(=O)N1Cc2ccccc2CC1C(=O)N(C)CC(=O)Nc1cccc(F)c1 (stereo not given)	ELG1 DNA repair inconclusive (no result: Sfp inh, FBPA coupling cs)
COc1ccc(CNC(=O)c2sc(=S)n(-c3ccccc3)c2N)cc1	Sfp inh 25µM
Cc1cccc(C(=O)NNC(=O)c2c(-c3ccccc3Cl)noc2C)c1O	none
Cn1c(CNC(=O)CNC(=O)c2ccc(F)cc2)cc(=O)n(C)c1=O	none (no result: FBPA coupling cs)
Cc1cccc(-c2ccc3c(c2)C2CC3CCN2C)c1 (stereo not given)	none (no result: Sfp inh, FBPA coupling cs, ELG1 DNA repair)
O=C1/C(=C/C=C/c2ccco2)SC(=S)N1c1ccc(O)cc1	Sfp inh 20µM, ELG1 DNA repair inconclusive
Cc1nc2ccccc2n1CC(=O)NC(C)C1CC2CCC1C2 (stereo not given)	ELG1 DNA repair 5.2µM
NC(=O)NCCC[C@H](N)C(=O)O	none (no result: Giardia killer, ELG1 DNA repair)
O=C(O)c1ccc(Cn2cnc3c(=O)[nH]cnc32)cc1	none (no result: Sfp inh, FBPA coupling cs, ELG1 DNA repair)
O=C(CCc1ccc(S(=O)(=O)NCCc2ccccc2)cc1)N1CCN(Cc2ccc3c(c2)OCO3)CC1	ELG1 DNA repair 23µM (no result: Giardia killer)
O=C(CN1CCCC1)Nc1ccc(Br)cc1	Sfp inh 50µM
Cc1ccc(S(=O)(=O)Nc2ccsc2C#N)cc1	none
CC(/C=N/NC(=O)Cn1cnc2c1c(=O)n(C)c(=O)n2C)=C\c1ccco1	Sfp inh 40µM
CC(=O)C(Cl)C(=O)Nc1ccccc1 (stereo not given)	Sfp inh inconclusive
CC1=C(C(=O)Nc2ccccc2)C(c2ccco2)C(C#N)=C(SCC(=O)OC(C)C)N1 (stereo not given)	ELG1 DNA repair inconclusive
COC(=O)[C@@]1(Cc2ccc(F)cc2)[C@H]2c3cc(C(=O)N(C)C)n(Cc4ccccc4)c3C[C@H]2CN1C(=O)c1ccccc1	none
COc1ccccc1Nc1nnc(SCc2nnc(-c3cc(OC)c(OC)c(OC)c3)o2)s1	ELG1 DNA repair 6.5µM
COc1ccc(-c2nc(NC(C)=O)sc2-c2ccccc2)cc1	ELG1 DNA repair 20.6µM
CCN(C(=O)CSc1nnc(-c2cccc(Cl)c2)n1N)c1c(N)n(Cc2ccccc2)c(=O)[nH]c1=O	none (no result: Sfp inh, FBPA coupling cs, ELG1 DNA repair)
CC(=O)C1=C(C)NC(SCC(=O)c2ccc(-c3ccccc3)cc2)=C(C#N)C1c1cccnc1 (stereo not given)	Sfp inh 22µM (no result: Giardia killer)
COc1ccccc1CN1CC(C(=O)N(C)Cc2ccc(C)o2)CCC1=O (stereo not given)	Sfp inh 45µM (no result: FBPA coupling cs)
CC(C)N1C(=O)C2C(c3ccccc3O)NC(C)(C(=O)O)C2C1=O (stereo not given)	Sfp inh 20µM
CC(C)(C)NC(=O)COC(=O)c1cc(F)c(F)cc1Cl	FBPA coupling cs -61
Cc1ccccc1NC(=S)Nc1ccc2cn[nH]c2c1	none
NCCCNC(=O)c1ccc(/C=N/O)nc1	Sfp inh 70.8µM
CC(C)C(C(=O)O)N1C(=O)/C(=C/C=C/c2ccco2)SC1=S (stereo not given)	Sfp inh 20µM
Cc1cc(C)nc(NC(=O)c2ccc(Cl)c([N+](=O)[O-])c2)n1	none
COc1cc(C2=NOC(C(=O)N3CCCCCC3)C2)cc(OC)c1OC (stereo not given)	ELG1 DNA repair 7.3µM
COc1ccc(N2CC(O)=C(c3nc(-c4ccc(F)cc4)cs3)C2=N)cc1Cl	ELG1 DNA repair inconclusive
CC(C)C[C@@H](CC(=O)N[C@H](CC(=O)N[C@@H]1CCCC[C@H]1C(=O)N[C@H](CC(=O)N[C@@H](CCC(=O)O)CC(=O)O)Cc1c[nH]c2ccccc12)C(C)C)NC(=O)[C@@H]1CNCC[C@H]1N	none (no result: Giardia killer, ELG1 DNA repair)
COc1ccc(N2C(=O)[C@@H]3[C@H](C2=O)[C@H]2C=CC=NN2[C@@H]3C(=O)Nc2ccc(Cl)cc2)cc1	Sfp inh 35µM
N#Cc1cccc(-c2cncnc2NCc2ccccc2)c1	none (no result: Giardia killer, ELG1 DNA repair)
c1ccc2[nH]c(-c3ccnc4ccccc34)nc2c1	Sfp inh 79µM!, ELG1 DNA repair inconclusive
COc1ccc(OC)c(NC(=O)c2cc3n(n2)C(C(F)(F)F)CC(c2ccc4c(c2)OCO4)N3)c1 (stereo not given)	none
Cc1noc(/C=C/c2ccccn2)c1[N+](=O)[O-]	ELG1 DNA repair 18µM
O=C(CNC(=O)C(c1ccccc1)c1ccccc1)N/N=C\c1ccc(C(=O)O)cc1	ELG1 DNA repair inconclusive
NS(=O)(=O)c1ccc(NC(=O)COC(=O)/C(=C/c2cccs2)c2cccs2)cc1	none
CN1CCC(OC(=O)C(Oc2ccc(Cl)cc2)Oc2ccc(Cl)cc2)CC1	none (no result: Giardia killer, FBPA coupling cs, ELG1 DNA repair)
COc1ccccc1NS(=O)(=O)c1ccc(C)c(NC(=O)NCCCl)c1	Sfp inh 89µM, ELG1 DNA repair inconclusive
C#CCOc1ccc(/C=C2/C(=O)ON=C2C)cc1Cl	Sfp inh inconclusive
CN(/N=C/c1cc(Br)cc(Br)c1O)c1cccc(C(F)(F)F)n1	ELG1 DNA repair 7.3µM
CN(N=O)c1ccc(C=C2C=Cc3ccccc32)cc1	none (no result: Sfp inh, FBPA coupling cs, ELG1 DNA repair)
COc1ccc(/C=C/C(=O)c2ccccn2)cc1	Sfp inh 28µM, ELG1 DNA repair inconclusive
COc1ccc2nc(NC(=O)c3ccc([N+](=O)[O-])o3)sc2c1	Giardia killer -97, ELG1 DNA repair inconclusive
O=C(O)c1cc(=O)c2cccc(O)c2[nH]1	Sfp inh 79µM! (no result: ELG1 DNA repair)
O=C1c2cccc([N+](=O)[O-])c2C(=O)N1C1CCCCC1	none
COc1cc(NC(=O)c2cc3nc(-c4ccccc4)cc(-c4ccccc4)n3n2)cc(OC)c1OC	ELG1 DNA repair 10µM (no result: FBPA coupling cs)
C#C[C@]1(O)CC[C@H]2[C@H]3CCc4cc(O)ccc4[C@@H]3CC[C@@]21C	none (no result: Giardia killer, ELG1 DNA repair)
